# Screens (PubChem)
# Hits are enriched below; roughly 2.8% of the tested compounds scored in any of these assays.
# Shn3 inh set2 – reduction of Shn3 3'UTR firefly luciferase signal, primary screen, Schnurri-3 inhibitor project, cell-based, Clone20 osteoblasts, set 2. AID 588674, 2011. inhibition, % at 12.5 µM. actives 0.52% (n = 360,000). Clone20 osteoblast Shn3 3'UTR firefly luciferase, 24 h;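 active = mean inhibition of at least 75% with every replicate also reaching 75%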;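 also: 0% = median of neutral control wells and 100% = pilot-screen positive control compound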
# CF NFkB block – inhibitors of PAF-induced NF-kB signaling, primary screen, cell-based, GFP fluorescence, uHTS. inhibition, % at 5 µM. actives 0.86% (n = 360,000). KKLEB NF-kB-GFP reporter, GFP fluorescence overnight;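 active = at least 50% inhibition at 5 µM, scaled per plate between neutral and stimulator controls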;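 also: PAF is a Pseudomonas aeruginosa culture filtrate used as stimulus; plate controls were PAF-stimulated DMSO wells for no effect and unstimulated DMSO wells for full effect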
# KKLEB tox – cytotoxicity in KKLEB CF airway cells, primary screen, cytotoxicity control for CF NF-kB inhibitor project, cell-based, uHTS, fluorescence assay plates | KKLEB CF airway cells viability, ATPlite luminescence, overnight; hits give low values; cells stimulated with P. aeruginosa culture filtrate | activity change (cytotoxicity), % at 5 µM | actives 0.36% (n = 360,000);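 active = corrected activity change at or below -50% at 5 µM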
# Peg3 promoter – Peg3 promoter-driven luciferase inhibitors, primary screen, cell-based, HeLa, luciferase luminescence; inhibition, % at 20 µM; actives 1.7% (n = 360,000); HeLa PEG-Prom luciferase reporter, overnight;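 active = inhibition of at least 50% at 20 µM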
# HIF-2a block – HIF-2a reporter inhibitors, primary screen, luminescence, 786-0 RCC cells | 786-0 RCC cells HIF-2a reporter, luciferase luminescence, overnight | inhibition, % at 18.8 µM | actives 0.72% (n = 360,000) | AID 624352, 2012;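 active = inhibition of the luminescence signal of 40% or more relative to plate controls, in a single-dose primary screen at 18.75 µM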
# MITF TRPM1 inh – inhibitors of MITF-dependent TRPM1 promoter reporter, primary screen, cell-based, SK-MEL-5, single point, luciferase; SK-MEL-5 TRPM1 promoter luciferase, 24 h; inhibition, % at 12.5 µM; actives 0.83% (n = 330,000); AID 488899, 2010;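 active = mean inhibition across replicates of 60% or more, whatever share of single replicates reaches that level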
# CF NFkB conf – inhibitors of PAF-induced NF-kB signaling, retest, confirmation, cell-based, GFP fluorescence, single concentration. actives 64% (n = 1,300). shares compounds with CF NFkB block. inhibition, % at 5 µM. KKLEB CF airway cells, overnight; in the data active = inhibition above about 40%;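 also: stimulus PAF is a Pseudomonas aeruginosa filtrate and not platelet activating factor; plate controls were DMSO wells with stimulus for no effect and unstimulated DMSO wells for full effect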
# Active calls of the source: *; / = not tested or not shown; ! = not confirmed by another sample.
SMILES,Shn3 inh set2,CF NFkB block,KKLEB tox,Peg3 promoter,HIF-2a block,MITF TRPM1 inh,CF NFkB conf
COc1ccc2[nH]c3c(c2c1)CCN1C(=O)C(CC(=O)NCc2ccco2)C[C@H](C(=O)N2CCCCC2)[C@@]31CCc1ccccc1 (stereo not given in full),-77,25,-10,19,11,8,/
CCOC(=O)C1(C(=O)OCC)COC(=O)C1CN1Cc2cc3ccccc3nc2C1 (stereo not given),-8,69*,-2,17,24,/,74*
CCCCCCc1nc2nc(Cl)c(Cl)nc2[nH]1,-20,60*,16,-14,-55,/,32
CCOc1ccccc1C(=O)NCC(=O)N(C)Cc1cccnc1,-6,-2,0,3,3,-7,/
C[C@@H]1C[C@H]2[C@@H]3C[C@H](F)C4=CC(=O)C=C[C@]4(C)[C@@]3(F)[C@@H](O)C[C@]2(C)[C@@]1(O)C(=O)CO,1,78*,-24,-3,29,-12,25
Cc1ccc(S(=O)(=O)N2CCSCCSCCSCCSCC2)cc1,0,1,-16,14,-9,-10,/
Nc1ccc2nc(-c3ccccc3)c(-c3ccccc3)nc2c1,-7,67*,-16,8,14,12,5
CCOC(=O)/C(=C\c1cccc(O)c1)c1nc2sc(C)c(C)c2c(=O)[nH]1,36,74*,-26,115*,95*,25,-97
Cc1nc(-c2nnc(SCC(=O)Nc3ccc(C(F)(F)F)cc3)n2C)cs1,-14,22,-19,-3,3,-10,/
COc1ccccc1C(NC(=O)C1CCN(CCOc2ccc(Cl)cc2Cl)CC1)c1ccccn1 (stereo not given),-1,21,-11,39,2,/,/
Cc1c2ccncc2cc2c1[nH]c1ccccc12,34,55*,-46,50,18,-41,21
c1cc2[nH]snc2c2nc(C3CC3)nc12,-3,74*,0,-50,-52,-1,68*
CCN(CC)c1ccc(CNc2nc3ccccc3n2CCN2CCCCC2)cc1,92*,55*,-45,44,1,-1,37
N#CSCC(=O)c1cccc2ccccc12,-4,55*,-35,32,20,18,54*
CN(CC(=O)Nc1ccc(F)cc1)C(=O)CSc1ncccn1,5,-7,8,10,3,-2,/
COc1ccccc1Cn1c(=O)c2ccccc2n2c(Sc3ncnc4sccc34)nnc12,58,72*,-31,26,24,19,48*
CO/N=C/NC(=O)N1OC[C@@H]2COc3ccc4ccccc4c3[C@@H]21,-4,9,4,13,17,-8,/
O=C(Nc1ccc(N2CCCCC2)c(S(=O)(=O)Nc2ccccc2Cl)c1)c1cccnc1,60,-36,16,20,18,12,/
COc1ccc(-n2ncc3c(N4CCN(Cc5ccccc5)CC4)ncnc32)cc1,-7,66*,6,103*,-215,-8,74*
Cc1ccc2occ(/C=N/NC(=O)c3ccc(O)cc3)c(=O)c2c1,-9,66*,-24,-6,19,-7,29
O=C(CSc1nnc(C2CC2)n1CC1CCCO1)Nc1ccc(Cl)cc1 (stereo not given),-4,6,-8,-22,-52,-11,/
c1cc(-c2nnc3sc(C4CCCCC4)nn23)ccn1,-3,51*,-16,6,19,-12,64*
Cc1cccc(N2CCN(C(=O)CCCCCn3c(=S)[nH]c4ccc(N5CCOCC5)cc4c3=O)CC2)c1C,60,-8,0,11,-8,1,/
Oc1ccc2ccccc2c1-c1sc(Nc2ccccc2)n[n+]1-c1ccc(F)cc1,-7,-8,8,-20,-41,2,/
O=C(c1cccs1)N1CCC(c2nc3c(nnn3Cc3ccccc3Cl)c(=O)[nH]2)CC1,10,-1,-4,24,21,13,/
SMILES,Shn3 inh set2,CF NFkB block,KKLEB tox,Peg3 promoter,HIF-2a block,MITF TRPM1 inh,CF NFkB conf
Cc1c(N=C2N=C(NC(=O)Nc3ccc(Cl)cc3)c3ccccc32)c(=O)n(-c2ccccc2)n1C,3,51*,-41,19,1,45,18
CCCCC1C(=O)N(c2ccccc2)N(c2ccccc2)C1=O,-11,-19,-13,-14,-1,-2,/
Cc1nn(-c2ccccn2)c2c1-c1nc(N)ncc1CC2,-64,58*,-12,-235,-163,-100,54*
COc1ccc(OC)c(NC(=O)CSc2ncnc3sc(C)cc23)c1,-41,-13,-12,-17,-32,1,/
O=C1NC(=S)N/C1=C\c1cccnc1,-2,54*,-2,15,18,-10,64*
O=C(CCS(=O)(=O)c1ccccc1)N(CCCN1CCOCC1)c1nc2ccc(F)cc2s1,-147,59*,-38,94*,-180,-29,2
Nc1sc(Cc2ccccc2)cc1C(=O)NC1CCCCC1,/,/,/,/,-10,/,/
Cc1ccc(-c2ccc(CN3C(C(C)C)C(=O)N(Cc4cn(Cc5ccco5)nn4)CCS3(=O)=O)cc2)cc1 (stereo not given),9,69*,-20,56*,26,/,39
Cc1ccc2occ(/C=N/NC(=O)c3ccccc3Br)c(=O)c2c1,26,57*,1,29,34,-7,57*
Cc1ccc([C@@H]2CC=C(C(=O)O)[C@H](c3ccc(C(C)(C)C)cc3)N2S(=O)(=O)c2ccc(C)cc2)cc1,-4,51*,0,10,3,4,22
COC(=O)[C@H](NC(=O)c1cc([C@@H](NC(=O)OC(C)(C)C)C(C)C)sc1N)C(C)C,/,/,/,/,14,/,/
Cc1[nH]nc2nc(SCC(=O)NCCC3=CCCCC3)n(-c3ccc(Br)cc3)c(=N)c12,76,63*,-34,47,-12,48,60*
CCN1CCN(Cc2ccc(NC(=O)c3ccc(C)c(NC(=O)c4cc(-c5ccc(Br)cc5)n[nH]4)c3)cc2C(F)(F)F)CC1,12,51*,-25,41,-22,-14,67*
CCN(CC)CC(=O)Nc1ccc(-c2nc3cc(NC(=O)CN(CC)CC)ccc3o2)cc1,0,-7,7,47,-78,-17,/
CC(C)c1cccc(C(C)C)c1NC(=O)COC(=O)[C@H](C)NC(N)=O,9,17,-10,6,20,9,/
CCC1Sc2ccc(S(=O)(=O)CCC(=O)Nc3c(Cl)cc(OC)cc3OC)cc2NC1=O (stereo not given),12,-2,17,47,13,8,/
